Compound activity: PubChem BioAssay, several laboratories
PfGluPho inh = PfG6PD enzyme inhibitors, primary screen, biochemical, fluorescence intensity, uHTS | glucose-6-phosphate dehydrogenase-6-phosphogluconolactonase (Plasmodium falciparum 3D7) | PfGluPho enzyme, NADPH resazurin-diaphorase fluorescence | inhibition, % at 20 µM | 350,000 tested, 0.78% active | AID 504690, 2011;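 active = inhibition reaching at least a set limit at 20 µM in the primary screen, cut at about 59% in these data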;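 also: 0% = DMSO wells with substrate and 100% = DMSO wells lacking glucose-6-phosphate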
FAS TE block = FAS thioesterase domain inhibitors, primary screen, biochemical, fluorescence intensity, uHTS; 360,000 tested, 0.67% active; recombinant FAS-TE, OMFH fluorogenic substrate, fluorescence endpoint; Fatty acid synthase (Homo sapiens), P49327; inhibition, % at 15 µM; AID 602261, 2012;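 active = compounds whose normalised, plate-corrected inhibition of enzyme fluorescence in the single-dose primary screen is 50% or more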;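 also: 0% = DMSO with enzyme and 100% = substrate without enzyme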
Neddylation inh = inhibitors of cullin neddylation, primary screen, biochemical, TR-FRET, uHTS, NAE and Ubc12 | 360,000 tested, 0.58% active | NEDD8-conjugating enzyme Ubc12 (Homo sapiens) + NEDD8-activating enzyme E1 regulatory … | calls only at 25 µM; in the data active = inhibition above about 36%
proKLK7 act = proKLK7 zymogen activators, primary screen, biochemical, fluorescence intensity | purified proKLK7, EDANS-DABCYL substrate fluorescence; 100% is mature enzyme control, 0% vehicle | Kallikrein-7 (Homo sapiens), P49862 | 370,000 tested, 0.9% active | activation, % at 7 µM;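 active = activation above the mean of all tested compounds plus 3 SD, computed per campaign excluding outliers beyond control limits, cut at about 13% in these data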
Neddyl conf = blockade of NEDD8 conjugation to cullin – biochemical, TR-FRET, single concentration, confirmation; calls only at 25 µM; 1,800 tested, 13% active; shares compounds with Neddylation inh; TR-FRET cullin neddylation biochemical assay; AID 652217, 2013; in the data active = inhibition above about 40%;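 also: neddylation substrate is the cullin 1 ring ligase complex with SKP2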
Active calls of the source: *; i = inactive; . = not tested or not shown; + = active, no number. Sampled rows, rich in hits. Any-hit rate of the full collection: about 2.7%.

SMILES	PfGluPho inh	FAS TE block	Neddylation inh	proKLK7 act	Neddyl conf
Cc1snc(SCC(=O)c2ccc([N+](=O)[O-])cc2)c1C#N	62*	11	i	0	.
Cc1ccc(Cl)cc1NC(=O)C(=O)N/N=C/c1ccc2c(c1)OCO2	-13	6	+	0	i
O=C(NNC(=O)c1ccc2ccccc2c1O)NC1CCCCC1	-57	-28	+	-3	i
COc1ccc(NS(=O)(=O)c2cc([N+](=O)[O-])ccc2NN=Cc2ccccc2OCC(=O)O)cc1	-11	34	i	1	.
O=C(NCc1ccc(F)c(F)c1)C1C2C=CC3(CN(Cc4ccccc4)C(=O)C13)O2 (stereo unspecified)	.	.	.	0	.
CC(C)(C)N1Cc2nnn(CC3CCCCC3)c2-c2cc(F)ccc2S1(=O)=O	.	.	.	0	.
COc1cccc(CNC(=S)Nc2ccc3c(c2)c(=O)n(C)n3Cc2ccccc2)c1	.	2	.	1	.
CCN(CCC#N)c1ccc(/C=N/Nc2nc(C)cc(=O)[nH]2)c(C)c1	27	-16	+	1	i
O=C(Cn1c(=O)oc2cccnc21)Nc1ccc(C(F)(F)F)cc1	-5	3	+	1	i
O=C(N/N=C\c1cc([N+](=O)[O-])ccc1N1CCOCC1)c1ccccn1	7	35	i	0	.
Cc1cc(C)c2c(=O)n(CC(=O)NCCCN3CCN(c4ccccc4F)CC3)sc2n1	99*	.	.	.	.
c1cn2c(-c3ccoc3)cncc2n1	.	-16	+	-2	+
COCCNC(=O)C(c1ccc(C)o1)N(C(=O)c1snc(C(N)=O)c1N)c1cccc(C)c1 (stereo unspecified)	8	-4	+	3	i
Cc1sc(NC(=O)c2ccco2)c(CN2CCN(c3ccccn3)CC2)c1C	37	30	+	.	.
COc1cc2cc(C(=O)N/N=C/c3ccc(F)cc3)[nH]c2cc1OC	19	-1	+	4	i
Cc1[nH]c2ccccc2c1CC#N	-11	-4	i	1	.
CCCCOCCCNC(=O)C[C@H]1C[C@@]2(C(=O)OC)C(=C[C@H](C3CCCC3)O[C@@H]2C)N(Cc2cccc3ccccc23)C1=O	.	.	.	1	.
COc1cccc(/C(C)=N/NC(=O)c2cc(-c3cccnc3)nc3ccccc23)c1	-5	11	i	0	.
CC(C)NC(=O)OC[C@@H]1CSCCS(=O)(=O)N1	.	.	.	0	.
CCc1nc(N2CCN(Cc3ccc4c(c3)OCO4)CC2)c2oc3ccccc3c2n1	7	16	+	-1	i
Cc1ccc(NC(=O)CSc2nnc(-c3cccnc3)n2Cc2ccco2)cc1C	.	.	.	0	.
CC(COc1ccc(F)cc1)CN1CCC(C(O)(c2ccccc2)c2ccccc2)CC1 (stereo unspecified)	.	.	.	0	.
O=C(Nc1cccc(OC(F)(F)F)c1)C1Cc2c(-c3ccc(Cl)cc3)ccnc2O1 (stereo unspecified)	.	32	i	0	.
CC1CCCCC1NC(=O)c1c(O)nc2ccccn2c1=O (stereo unspecified)	-3	0	+	2	i
Cc1ccc(-c2nc(C3CCCN(S(=O)(=O)c4ccc(Cl)s4)C3)no2)cc1 (stereo unspecified)	.	.	.	0	.
COc1cc(C=NNC(=O)c2ccc(NS(=O)(=O)c3cccs3)cc2)cc(Br)c1O	0	-4	+	-1	+
COC(=O)C[C@H]1CC[C@@H]2[C@@H](COc3ccc(NC(=O)c4ccccc4)cc3C(=O)N2C)O1	.	.	.	0	.
COc1cc(O)cc(/C=C/c2ccccc2)c1	0	10	+	0	+
Cn1cc(Cc2ccc(C(=O)N3CCN(Cc4ccccc4)CC3)cn2)c2ccccc21	.	1	i	6	.
O=C1c2cnc3nc(SCc4cccc(Cl)c4)nn3c2CC2c3ccccc3CCN12 (stereo unspecified)	-9	29	i	0	.
